# Cycloheximide cs: Cycloheximide Counterscreen for Small Molecule Inhibitors of Shiga Toxin | cell reporter, cycloheximide protein synthesis inhibition counterscreen | 12% of 300,000 active | max response, % | AID 2314, 2010; in the data active = max response mostly above about 13%, no sharp cut-off; inactive = mostly below about 14%; note: read at 38.3 µM for the half of the compounds with a filed dose; 0% is about no effect
# Pf growth 48h: Primary qHTS for delayed death inhibitors of the malarial parasite plastid, 48 hour incubation | P. falciparum luciferase growth in erythrocytes, 48 h | 5.9% of 310,000 active | Potency, µM (titrated, usually from 28.7 µM), without a hit: at the top dose activity change, negative = inhibition, hits mostly inhibitors; note: potency is the fitted concentration of half-maximal effect; % is set by controls: 0 for no effect and ±100 for the full control effect
#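 A one-generation exposure of luciferase-tagged malaria parasites in RPMI 1640/Albumax erythrocyte culture, 37 C and 5% CO2. Inhibition is inferred from decreased luminescence after adding detection reagent.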
# SARS PLP yeast: qHTS of Yeast-based Assay for SARS-CoV PLP; Potency, µM (highest dose often 32.9 µM), for inactives: at the top dose activity, positive = growth rescue, usual class: activators; 0.19% of 330,000 active; S. cerevisiae expressing SARS-CoV PLpro, growth rescue; calls by dose curve; note: potency is the fitted concentration of half-maximal effect; 0% is about no effect; nearly all actives have a fitted effect of over 55% in size
# Shiga toxin inh: A qHTS for Small Molecule Inhibitors of Shiga Toxin; inhibition, % at 38.7 µM; 9.2% of 290,000 active; Vero cells, Shiga toxin protein synthesis inhibition reporter; in the data active = inhibition mostly above about 28%, no sharp cut-off; inactive = mostly below about 43%; note: 0% is about no effect
# Pf growth 96h: Primary qHTS for delayed death inhibitors of the malarial parasite plastid, 96 hour incubation; P. falciparum luciferase reporter growth, 96 h; Potency, µM (titrated, usually from 28.7 µM), inactives show at the top dose activity change, negative = inhibition, most hits filed as inhibitors; 6.9% of 320,000 active; AID 504834, 2011; note: potency is the fitted concentration of half-maximal effect; % is set by controls: 0 for no effect and ±100 for the full control effect
#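 P. falciparum expressing integrated firefly luciferase grown in erythrocytes (2% hematocrit, 0.05% parasitemia final) with compounds for 96 hours at 37 C, 5% CO2. Growth inhibition read as loss of luminescence after adding luciferase detection reagent.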
# NS1 inh: qHTS Assay for Inhibitors of Influenza NS1 Protein Function; Potency, µM (highest dose often 46.1 µM), without a hit: at the highest dose activity, positive = more growth; 0.4% of 270,000 active; AID 2326, 2010; calls by dose curve; note: potency is the fitted concentration of half-maximal effect; actives are rising curves; nearly all actives have a fitted effect of over 50% in size
#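 Recovery from NS1-induced slow growth read by OD600 in budding yeast switched to galactose assay medium (pH 6.0, -URA) at 1:100 dilution. Compound 23 nl per well; the matching strain lacking NS1 serves as control.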
# An asterisk follows results filed as active; i = inactive; ? = inconclusive; nt = no result given; [ ] = another dose, or the depositor's remark. This is a sample that favours compounds with a hit; in the whole collection about 21% have one here. Unless noted, calls come from the whole dose curve; as a rule, active = well fitted inhibition curve with a large enough effect; inconclusive = small, poorly fitted or top-dose-only effect, or another doubt; inactive = no such curve, though single readings can be large or run the other way.
SMILES,Cycloheximide cs,Pf growth 48h,SARS PLP yeast,Shiga toxin inh,Pf growth 96h,NS1 inh
NC(CSS(=O)(=O)O)=N[C@@H]1C[C@H]2CC[C@@H]1C2,nt,nt,nt,nt,nt,1%
CN(C)C(=O)c1ccc(NC(=O)CSc2nnc(-c3cccs3)n2N)cc1,nt,1%,9%,nt,4%,nt
COc1ccc(/C(N)=N/OC(=O)c2ccc([N+](=O)[O-])c(C)c2)cc1OC,5,23%,0%,8,?,1%
CCCCN(CC)C(=O)c1ccc(Cl)c(Cl)c1,14*,-5%,1%,29,nt,0%
COc1ccc(NC(=O)CN(C)C(=O)c2cc(-c3ccncc3)nc3ccccc23)cc1,-1,?,3%,-9,?,-6%
Cc1cc(C(=O)Nc2nc3ccc(S(C)(=O)=O)cc3s2)c(C)o1,16*,126%,-4%,30*,22%,9%
CCOC(=O)c1ccccc1NC(=O)CSc1nnnn1C,4,?,5%,-3,?,5%
CC1(c2ccc(OC(F)F)cc2)NC(=O)N(CC(=O)Nc2ccccc2)C1=O (stereo unspecified),19*,28%,1%,72*,51%,9%
Oc1c(Cl)cc(Cl)cc1C=Nc1ccc2c(c1)OCCO2,68*,5%,-20%,117*,55%,-16%
COC(=O)Nc1ccc(S(=O)(=O)NCCO)cc1,-2,nt,-1%,7,27%,1%
O=C(c1cccc(S(=O)(=O)N2CCCCC2)c1)N1CCN(Cc2ccccc2)CC1,nt,?,1%,nt,?,nt
COc1cc2c(cc1OC)C(COc1ccccc1OC)N(C(=O)C(C)(C)C)CC2 (stereo unspecified),15,12µM*,2%,22,-2%,3%
CC(C(=O)Nc1ccc(Br)cc1)N(C)CC(=O)NCc1ccco1 (stereo unspecified),nt,21%,11%,nt,-7%,nt
C/C(=N/NC(=O)c1cc2ccccc2cc1O)C1C(=O)c2ccccc2C1=O,-2,nt,26%,-8,nt,-74%
O=Nc1c(O)n(Cc2ccc(Cl)c(Cl)c2)c2ccccc12,-5,?,-23%,-17,9.3µM*,-46%
Cn1cc(Cl)c(C(=O)Nc2nccs2)n1,40*,95%,-1%,71*,?,0%
CCCN(C(=O)CSc1cc(-c2ccccc2)c2ccc(OC)cc2n1)C1CCS(=O)(=O)C1 (stereo unspecified),1,?,6%,-17,9.3µM*,23%
NC(Cc1ccccc1)=NCC(=O)O,nt,nt,nt,nt,nt,2%
Cc1cccc(C)c1NC(=O)CCCn1nc(C)c2c(C)n(-c3ccccc3)nc2c1=O,-1,-16%,2%,-2,12µM*,8%
Cc1ccc(-c2nnc(Nc3ccc4c(c3)OCO4)c3ccccc23)cc1S(=O)(=O)NCCO,2,3.3µM*,8%,-4,?,-12%
O=C(CN1C(=O)/C(=C/c2cccc(Br)c2)SC1=S)NCCCN1CCOCC1,8,20%,24%,16,61%,9%
CCOC(=O)Cc1csc(Nc2ccc(Cl)cc2)n1,48*,53%,-46%,11*,83%,-13%
CC(=O)C1CCCN(C(=O)c2ccc3nc(Cc4cccc(Cl)c4)oc3c2)C1 (stereo unspecified),13*,?,0%,17,-16%,-7%
CCCOC(=O)c1cc(NC(=O)/C=C/c2ccccc2)ccc1O,17*,?,-1%,74*,10µM*,-6%
CCC(=O)Nc1ccccc1C(=O)C(=O)Nc1ccccc1,35*,127%,23%,38*,?,-2%
SMILES,Cycloheximide cs,Pf growth 48h,SARS PLP yeast,Shiga toxin inh,Pf growth 96h,NS1 inh
CCN(CC)S(=O)(=O)c1cc(OC)ccc1N=Nc1ccc(O)c2ncccc12,-6,?,4%,9,39%,3%
c1ccc2cc(Sc3ncnc4c3oc3ccccc34)ccc2c1,-4,7%,1%,-6,87%,-1%
O=c1[nH]c2cc3c(cc2cc1CN(CC1CCCO1)S(=O)(=O)c1ccc(Cl)cc1)OCCO3 (stereo unspecified),67*,39%,5%,183*,12µM*,-3%
O=C(OCC1CC(c2ccccc2Cl)=NO1)c1ccc(Br)cc1 (stereo unspecified),20*,20%,-25%,40,35%,-6%
CCOC(=O)CC(=O)NC(C)(C)CCCCC(C)(C)NC(=O)CC(=O)OCC,-2,13%,2%,-2,0%,-7%
C/C(=N\NC(=O)c1ccc(O)cc1)c1ccc(NC(=O)Cc2ccccc2)cc1,36*,21%,7%,170*,?,2%

# From PubChem
